The campaign covered roughly 5,500 compounds. About 2,000 (36%) were called active. Roughly 18% stayed inconclusive and do not appear here. No stated cut-off is given here; in the data, active means normalized growth mostly below about 0.91 (no sharp cut-off); inconclusive means no clear call, values can overlap the other calls; inactive means mostly above about 0.92. Some of the results follow.
Test: chemical genetic growth profiling, strain panel (AID 1159580);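 further: tested at 20 µM; growth read once vehicle control cultures reached saturation at 30 °C; 1 = growth at the plate median or of vehicle wells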
Conditions: S. cerevisiae deletion strains, growth OD

Measured: normalized growth

CO/N=C(/C(=O)NC1C(=O)N2C(C(=O)OCOC(=O)C(C)(C)C)=C(/C=C\c3scnc3C)CSC12)c1csc(N)n1 (centres undefined)
inactive: locus YAL021C, strain ccr4, stronger effect = lower value 0.974 | locus YAL026C, strain drs2, stronger effect = lower value 1.01 | locus YAL030W, strain snc1, stronger effect = lower value 0.992 | locus YBL061C, strain skt5, stronger effect = lower value 1 | locus YBR009C, strain hhf1, stronger effect = lower value 0.98 | locus YBR023C, strain chs3, stronger effect = lower value 1 | locus YBR171W, strain sec66, stronger effect = lower value 1 | locus YBR231C, strain swc5, stronger effect = lower value 0.965 | locus YBR279W, strain paf1, stronger effect = lower value 1 | locus YCL011C, strain gbp2, stronger effect = lower value 1 | locus YCL016C, strain dcc1, stronger effect = lower value 1 | locus YCL069W, strain vba3, stronger effect = lower value 0.999 | locus YCR088W, strain abp1, stronger effect = lower value 0.999 | locus YDL005C, strain med2, stronger effect = lower value 0.999 | locus YDL040C, strain nat1, stronger effect = lower value 1 | locus YDR001C, strain nth1, stronger effect = lower value 1.01 | locus YDR069C, strain doa4, stronger effect = lower value 1.01 | locus YDR137W, strain rgp1, stronger effect = lower value 1.03 | locus YDR159W, strain sac3, stronger effect = lower value 0.902 | locus YDR195W, strain ref2 0.96 | locus YDR297W, strain sur2, stronger effect = lower value 1.01 | locus YDR334W, strain swr1, stronger effect = lower value 0.989 | locus YDR335W, strain msn5, stronger effect = lower value 1.01 | locus YDR392W, strain spt3, stronger effect = lower value 0.906 | locus YEL003W, strain gim4, stronger effect = lower value 0.995 | locus YEL037C, strain rad23, stronger effect = lower value 0.988 | locus YEL061C, strain CIN8 (second series), stronger effect = lower value 0.985 | locus YER015W, strain faa2, stronger effect = lower value 0.988 | locus YER016W, strain bim1, stronger effect = lower value 1.03 | locus YER111C, strain swi4, stronger effect = lower value 0.986 | locus YER155C, strain BEM2 (second series), stronger effect = lower value 0.875 | locus YFR010W, strain ubp6, stronger effect = lower value 0.998 | locus YGL167C, strain pmr1, stronger effect = lower value 1 | locus YGL173C, strain kem1, stronger effect = lower value 1 | locus YGL227W, strain vid30, stronger effect = lower value 1.03 | locus YGL240W, strain doc1, stronger effect = lower value 0.976 | locus YGL253W, strain hxk2, stronger effect = lower value 1.01 | locus YHR013C, strain ard1, stronger effect = lower value 1 | locus YHR027C, strain rpn1, stronger effect = lower value 1 | locus YHR030C, strain SLT2, stronger effect = lower value 1.05 | locus YHR079C, strain IRE1, stronger effect = lower value 1.04 | locus YHR142W, strain chs7, stronger effect = lower value 1.02 | locus YJL092W, strain hpr5, stronger effect = lower value 0.995 | locus YJL095W, strain BCK1 (second series), stronger effect = lower value 0.994 | locus YJL095W, strain BCK1, stronger effect = lower value 1.01 | locus YJL115W, strain asf1, stronger effect = lower value 1 | locus YJL129C, strain trk1, stronger effect = lower value 1.01 | locus YJL154C, strain vps35, stronger effect = lower value 0.996 | locus YJL164C, strain tpk1, stronger effect = lower value 0.989 | locus YJL166W, strain qcr8, stronger effect = lower value 1 | locus YJL187C, strain SWE1, stronger effect = lower value 1 | locus YJR066W, strain TOR1, stronger effect = lower value 1.01 | locus YKL160W, strain elf1, stronger effect = lower value 1 | locus YKR026C, strain gcn3, stronger effect = lower value 0.994 | locus YKR091W, strain srl3, stronger effect = lower value 0.993 | locus YLL001W, strain dnm1, stronger effect = lower value 0.953 | locus YLL026W, stronger effect = lower value 0.996 | locus YLL041C, strain sdh2, stronger effect = lower value 0.997 | locus YLR027C, strain aat2, stronger effect = lower value 1 | locus YLR113W, strain HOG1, stronger effect = lower value 0.962 | locus YLR221C, strain rsa3, stronger effect = lower value 0.994 | locus YLR258W, strain gsy2, stronger effect = lower value 1.01 | locus YLR262C, strain YPT6 (second series), stronger effect = lower value 0.992 | locus YLR320W, strain mms22, stronger effect = lower value 0.955 | locus YLR342W, strain FKS1, stronger effect = lower value 1.01 | locus YLR357W, strain rsc2, stronger effect = lower value 0.942 | locus YLR370C, strain arc18, stronger effect = lower value 0.991 | locus YLR384C, strain iki3, stronger effect = lower value 1.02 | locus YML120C, strain ndi1, stronger effect = lower value 0.995 | locus YMR058W, strain fet3, stronger effect = lower value 0.991 | locus YMR125W, strain sto1, stronger effect = lower value 0.981 | locus YMR129W, stronger effect = lower value 0.992 | locus YMR205C, strain PFK2, stronger effect = lower value 0.99 | locus YMR231W, strain pep5, stronger effect = lower value 0.994 | locus YNL071W, strain lat1, stronger effect = lower value 0.999 | locus YNL183C, strain NPR1, stronger effect = lower value 0.981 | locus YNL209W, strain ssb2, stronger effect = lower value 1.01 | locus YNL248C, strain rpa49, stronger effect = lower value 1.01 | locus YNL322C, strain KRE1 (second series), stronger effect = lower value 0.984 | locus YNR049C, strain mso1, stronger effect = lower value 0.991 | locus YOR001W, strain rrp6, stronger effect = lower value 0.973 | locus YOR070C, strain gyp1, stronger effect = lower value 1 | locus YOR080W, strain dia2, stronger effect = lower value 0.996 | locus YOR083W, strain WHI5, stronger effect = lower value 0.95 | locus YOR106W, strain vam3, stronger effect = lower value 1.01 | locus YOR231W, strain MKK1, stronger effect = lower value 1.01 | locus YOR265W, strain rbl2, stronger effect = lower value 0.998 | locus YOR270C, strain vph1, stronger effect = lower value 1.04 | locus YOR290C, strain snf2, stronger effect = lower value 1.01 | locus YPL051W, strain arl3, stronger effect = lower value 1.01 | locus YPL078C, strain atp4, stronger effect = lower value 0.998 | locus YPL106C, strain sse1, stronger effect = lower value 1.01 | locus YPL240C, strain hsp82, stronger effect = lower value 1 | locus YPL256C, strain CLN2, stronger effect = lower value 1.03
